# High-throughput results (PubChem BioAssay)
# This excerpt belongs to a sample that is enriched for hits.
# LmPK inh = inhibitors of Leishmania mexicana pyruvate kinase | Q27686 | purified LmPK, Kinase-Glo ATP luminescence, 1 h | Potency, µM (series often up to 57.5 µM), without a hit: at the top dose activity change, negative = inhibition, hits mostly inhibitors | hit rate 0.37% among 290,000 | AID 1721; note: potency is the fitted concentration of half-maximal effect; % is set by controls: 0 for no effect and ±100 for the full control effect
# Target sequence (Q27686 whole entry, looked up): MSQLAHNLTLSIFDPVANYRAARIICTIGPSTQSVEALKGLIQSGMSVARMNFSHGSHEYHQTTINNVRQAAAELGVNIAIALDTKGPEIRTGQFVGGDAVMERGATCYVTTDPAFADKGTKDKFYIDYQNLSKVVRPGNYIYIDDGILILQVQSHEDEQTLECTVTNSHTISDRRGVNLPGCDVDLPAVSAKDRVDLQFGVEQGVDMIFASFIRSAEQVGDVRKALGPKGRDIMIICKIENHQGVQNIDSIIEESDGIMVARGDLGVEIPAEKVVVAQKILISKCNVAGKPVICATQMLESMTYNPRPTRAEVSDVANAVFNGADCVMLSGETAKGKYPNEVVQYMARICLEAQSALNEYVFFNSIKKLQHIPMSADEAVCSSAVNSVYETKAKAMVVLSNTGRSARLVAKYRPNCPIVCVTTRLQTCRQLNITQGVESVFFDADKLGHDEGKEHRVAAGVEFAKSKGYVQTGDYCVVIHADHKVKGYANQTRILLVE
#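 In 50 mM imidazole pH 7.2 with 7 mM MgCl2, LmPK (0.1 nM) turned over PEP (0.5 mM) and ADP (0.1 mM) for 1 h at room temperature. Luciferase read-out of ATP.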
# RE007 growth inh = less growth of the S. pombe RE007 Vpr strain; hit rate 0.21% among 360,000; S. pombe RE007 Vpr strain, BacTiter-Glo ATP luminescence, 24 h; Potency, µM (titrated, usually from 92.2 µM), without a hit: at the top dose activity change, negative = less growth, most hits filed as inhibitors; active = well fitted falling curve with a large enough effect; inconclusive = small, poorly fitted or top-dose-only effect; inactive = no such curve, though single readings can be large or run the other way; note: potency is the fitted concentration of half-maximal effect; % is set by controls: 0 for no effect and ±100 for the full control effect; nearly all actives have a fitted effect of over 50% in size
#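 Fission yeast strain RE007, carrying one chromosomally integrated HIV-1 vpr copy, was seeded at OD 0.01 in PMG+AL medium with 23 nL pinned compound. After 24 h at 30 °C and 99% humidity, viability was read by BacTiter-Glo luminescence.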
# CHX counter = counter-screen for Shiga toxin inhibitors: cycloheximide protein synthesis inhibition. cell reporter, cycloheximide protein synthesis inhibition counterscreen. max response, %. hit rate 12% among 300,000. AID 2314; in the data active = max response mostly above about 13%, no sharp cut-off; inactive = mostly below about 14%; note: read at 38.3 µM for the half of the compounds with a filed dose; 0% is about no effect
# Shiga toxin inh = blocks Shiga toxin action in Vero cells | inhibition, % at 38.7 µM | hit rate 9.2% among 290,000 | Vero cells, Shiga toxin protein synthesis inhibition reporter | AID 2315; in the data active = inhibition mostly above about 28%, no sharp cut-off; inactive = mostly below about 43%; note: 0% is about no effect
# Giardia FBPA inh = blocks Giardia fructose-bisphosphate aldolase activity. hit rate 0.71% among 290,000. purified Giardia FBPA. Potency, µM (titrated, usually from 59.6 µM), for the others: at the top dose activity, negative = inhibition, most hits filed as inhibitors; note: potency is the fitted concentration of half-maximal effect; % is set by controls: 0 for no effect and ±100 for the full control effect; nearly all actives have a fitted effect of over 55% in size
#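 40 nM FBPA preincubated 10 min at RT with compound (up to 57.5 uM final), then substrate plus GAPDH/TPI/NAD/arsenate coupling and diaphorase/resazurin added. Fluorescence read after 20 min at RT, 525/598 nm.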
# TbPYK inhibitor = T. brucei pyruvate kinase inhibition; AID 624173; Q57TT1; Potency, µM (titrated, usually from 76.8 µM), for the others: at the highest dose activity, negative = inhibition, actives largely listed as inhibitors; hit rate 0.12% among 410,000; TbPYK enzyme, Kinase-Glo Plus ATP luminescence, 45 min; note: potency is the fitted concentration of half-maximal effect; % is set by controls: 0 for no effect and ±100 for the full control effect; nearly all actives have a fitted effect of over 50% in size
#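 Enzyme and substrate buffer are dispensed first and compound is pin-transferred. ADP at 130 uM final then starts the reaction, which runs 45 min at room temperature. Detection reagent is added for 10 min before luminescence is imaged.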
# Starred values were filed as active, the others as inactive; ? = inconclusive; / = no result shown; + = active, no number; [ ] = dose if it differs, or a comment. Unless noted, calls come from the whole dose curve; as a rule, active = well fitted curve in the direction sought with a large enough effect; inconclusive = small, poorly fitted or top-dose-only effect, or another doubt; inactive = no such curve, though single readings can be large; an effect the other way counts as inactive or inconclusive.
SMILES,LmPK inh,RE007 growth inh,CHX counter,Shiga toxin inh,Giardia FBPA inh,TbPYK inhibitor
O=C(Nc1ccc(N2CCN(c3ccc(C(F)(F)F)cn3)CC2)nc1)c1cccs1,7%,20%,4,5,5%,8%
c1ccc(CCSc2ncnc3nc[nH]c23)cc1,0%,1%,29*,39*,-25%,-3%
Cc1ccccc1-c1nnc(SCC(=O)N2CCCCC2)o1,/,/,/,/,/,-5%
O=C(Nc1ccccc1)OCCc1ccccc1,/,-14%,/,/,/,1%
CN1CCN(c2ccc(NC(=O)c3ccccc3Br)cc2)CC1,-1%,-12%,18*,+,4%,-6%
COc1ccc(/C=C/c2ccncc2)cc1OC,-21%,9%,28*,57*,0%,-4%
COCCNC(=O)c1cc(-c2ccc3c(c2)OCO3)on1,-13%,?,29*,98*,6%,-4%
O=C(NCc1ccc2c(c1)OCO2)C(=O)Nc1ccccc1,-3%,7%,22*,90*,7%,-3%
O=C(Nc1ccccc1O)c1ccccc1O,-7%,-21%,32*,53*,-6%,4%
Cc1cc(C(=O)CSc2cccc[n+]2[O-])c(C)n1-c1ccc(OC(F)F)cc1,-3%,-1%,54*,59*,-6%,1%
COc1ccc(-c2nnc(SC(C)C(=O)O)o2)cc1 (stereo unspecified),/,/,/,/,/,-2%
CCCCC/C=C\C/C=C\C/C=C\CCCCCCC(=O)NC(C)C(=O)O (stereo unspecified),/,/,/,/,3%,/
CNc1oc(-c2ccccc2)nc1C#N,-13%,-6%,20*,38*,4%,-10%
Cn1c(=O)c2nc(SCC(=O)Nc3ccc(Cl)c(Cl)c3)n(C)c2n(C)c1=O,/,/,/,/,/,0%
C[C@H]1Cc2c(COc3ccccc3)nc3c(c2CO1)CN(C(=O)Cc1cccs1)CC3,-9%[11.5 µM],/,/,/,6%[12.9 µM],/
CCOc1ccc(-c2ccc(SCC(=O)N3CCN(c4ccccc4)CC3)nn2)cc1,3%,/,3,3,4%,/
COc1ccc(CCC(=O)N/N=C(\C)c2ccc3c(c2)OCO3)cc1,0%,-7%,1,-12,/,-5%
Cc1ccc(NC(=S)N2CCN(Cc3ccccc3)CC2)cc1,-1%,-12%,11,41,2%,-18%
NCCCCCCNc1nc2c(N)ncnc2n1[C@@H]1O[C@@H]2COP(=O)(O)O[C@H]2[C@H]1O,/,/,10,-7,-1%,/
O=C(COC(=O)CCc1nc2ccccc2s1)Nc1ncc(Cl)cc1Cl,2%,-13%,-2,13,0%,-3%
CCOC(=O)c1ccc(NC(=O)C(Cc2ccccc2)NS(=O)(=O)c2ccc(Br)s2)cc1 (stereo unspecified),/,/,/,/,/,3%
CC(=O)N1CCN(c2ccc(NC(=O)c3ccccc3Cl)cc2)CC1,-2%,-8%,-1,3,1%,0%
O=[N+]([O-])c1cc(/C=N\O)ccc1Oc1ccc(F)cc1,5%,-2%,27*,27,-1%,0%
Cc1cc2ccccn2c1C(=O)Nc1ccc(Cl)cc1,1%,7%,18*,73*,-3%,1%
CCOC(=O)C1(CCc2ccccc2)CCN(C(=O)c2occc2C)CC1,4%,1%,9,21,-4%,-8%
SMILES,LmPK inh,RE007 growth inh,CHX counter,Shiga toxin inh,Giardia FBPA inh,TbPYK inhibitor
O=C(N/N=C/c1ccco1)c1ccc(Br)o1,-11%,16%,25*,67*,-2%,4%
CCn1c(C)nc2cc(C(=O)OCCC(F)(F)F)ccc21,-3%,-26%,29*,86*,-28%,-5%
COc1cc(NC(=O)c2ccccc2Cl)ccc1NC(=O)c1cccs1,7%,2%,46*,105*,-5%,-1%
COc1ccc2nc(N3CCC(O)CC3)c(C#N)cc2c1,0%,-2%,36*,92,?,-10%
Cc1ccc(Cl)cc1NC(=O)CCn1c(=O)c2cccn2c2cccnc21,/,/,/,/,/,-2%
COc1cc(C(=O)NCCSc2ccccc2)cc(OC)c1OC,0%,-17%,9,-1,7%,-3%
CC[n+]1c(/C=C/c2ccc(OC)c(OC)c2)ccc2ccccc21,1%,-27%,26*,116*,-3%,-9%
Cn1c(O)c(C=Nc2ccc(Br)cc2)c(=O)n(C)c1=O,-6%,-24%,-1,-11,5%,-3%
CC(C)CCn1c(=O)c2sccc2n2c(CCCC(=O)NCCc3ccccc3)nnc12,/,/,/,/,/,2%
CC(Oc1ccccc1)C(=O)Nc1ccccc1C(=O)OCc1cc(=O)n2nc(C3CC3)sc2n1 (stereo unspecified),/,/,/,/,/,0%
Cc1ccc(C(=O)OCc2cc(=O)n3nc(CC(C)C)sc3n2)cc1,/,/,/,/,/,3%
CCCCNC(=O)Nc1nc2ccccc2s1,3%,8%,57,71*,-1%,-2%
COP(=S)(OC)Oc1cc(Cl)c(Cl)cc1Cl,/,/,/,/,/,1%
O=C(Cc1ccccc1)N/N=C/c1ccccc1F,-1%,/,-2,58*,2%,/
O=c1c(-c2ccc(O)cc2)coc2cc(O)cc(O)c12,-3%,1%,31*,112*,4%,-6%
Cc1ccc(SCC(CC(C)C)N2CCN(C)CCC2=O)cc1 (stereo unspecified),/,/,33*,72*,4%,/
COc1ccc(N2C(=O)CC(Sc3nc(C)cc(C)c3C#N)C2=O)cc1 (stereo unspecified),4%,-12%,2,23,-1%,-4%
CCOc1ccc(NC(=O)Nc2ccc3c(c2)CCC3)cc1,1%,-8%,3,-6,/,0%
O=C(N/N=C/c1ccc(Br)s1)c1cccs1,0%,-25%,48*,80*,0%,0%
Cc1nc2ccccc2c2nc(NC(=O)Cc3ccccc3)nn12,-2%,4%,10,42*,2%,10%
CCC(C)NC(=O)Cc1ccc(-c2ccccc2)cc1 (stereo unspecified),1%,-13%,23*,16,1%,-2%
CCn1c(=O)c2cc(C(=O)Nc3cc(C)c(Cl)cc3OC)sc2c2ccccc21,/,/,/,/,/,-7%
CC(C)N1C(=O)S/C(=C/c2ccc3c(c2)n(C)c(=O)n3C)C1=O,-1%,12%,-4,-4,0%,3%
N#CCC(=N)N1CCN(c2ccccc2Cl)CC1,3%,2%,-1,+,-1%,-11%
